aSyn 5UTR act – Activators via SNCA 5'UTR binding, MLPCN; activity score, % (tested at 7.5 µM), hits read low; actives 7.1% (n = 300,000); alpha-synuclein 5'UTR reporter, activators screen; in the data active means activity score below about -60%
* hit, by the source's call. A selection follows.

SMILES	aSyn 5UTR act
O=C(/C=C/c1ccc2c(c1)OCCCO2)c1ccc2ccccc2c1O	-158*
CCCc1cc(C(=O)Nc2cc(Cl)ccc2O)no1	-162*
COC(=O)/C(=C/c1cccc([N+](=O)[O-])c1)NC(=O)c1ccc(OC)cc1	-216*
O=C(Nc1ccc(-c2nc3cccnc3s2)cc1)c1ccc(Cl)nc1	-151*
CCC1CCCCN1CCCNC(=O)Cn1c2ccccc2c2nc(=O)cc(C)n21 (stereo not given)	-139*
O=C(CNC(=O)c1ccc(Br)cc1)c1ccccc1	-94*
COCCn1c(C)cc(C(=O)CSc2ccc3ccccc3n2)c1C	-141*
CC(NC(=O)c1cc(COc2c(F)cccc2F)on1)c1cnn(-c2ccccc2)c1 (stereo not given)	-91*
NNC(=O)c1cccc(COc2ccccc2Br)c1	-72*
CCc1sc(C(=O)Nc2ncccc2C)cc1C	-67*
O=C(NC1=NCCS1)Nc1ccccc1	-121*
CC(C)(C)c1ccc(-c2noc(CCC(=O)Nc3cccnc3)n2)cc1	77
N/C(=N\OC(=O)COc1ccc2ccccc2c1Br)c1ccccn1	-107*
COc1ccc(/C=N/Nc2ccc([N+](=O)[O-])cc2)cc1O	-298*
Clc1ccc(-c2noc(/C=C/c3ccccc3)n2)cc1	-94*
COc1ccc(-c2noc(CCC(=O)Nc3cc(Cl)c(OC)cc3OC)n2)cc1	-65*
CC(C)(C)c1ccc(OCC(=O)Nc2ccc(-c3nc4cccnc4o3)cc2)cc1	-135*
Cc1cccc2sc(N(CCCN(C)C)C(=O)CCc3ccccc3)nc12	62
Cn1cnc2cc(NC(=O)c3ccco3)ccc21	-71*
CCCN(CCC)c1ncnc2c1cnn2-c1ccc(OC)cc1	-77*
Cc1[nH]c2ccccc2c1C(=O)CSc1nc2ccccc2c(=O)n1CCCN1CCOCC1	-67*
Nc1c(-c2ccccc2)cnn1-c1ccccc1	-110*
BrC(=C\c1ccccc1)/C=N/N1CCN(c2ccccc2)CC1	-65*
CCc1nnc(NC(=O)c2ccc(-c3ccccc3Cl)o2)s1	-160*
O=C(NNC(=O)c1cnccn1)c1ccc(Cl)c(Cl)c1	51
SMILES	aSyn 5UTR act
Cc1ccc(OC(=O)c2ccc3nc(C)sc3c2)cc1	-76*
COc1ccc2cc1Oc1ccc(cc1)C[C@H]1c3c(cc4c(c3Oc3cc5c(cc3OC)CCN(C)[C@@H]5C2)OCO4)CCN1C	109
CCOc1ccc(N(CC(=O)NCc2ccccc2OC)S(C)(=O)=O)cc1	-90*
Cn1c(=NC(=O)CS(=O)(=O)c2ccccc2)sc2ccccc21	-76*
O=C(COC(=O)c1cccs1)c1ccc2c(c1)OCCO2	-176*
COC(=O)Nc1nc2c(C)cccc2s1	-92*
Oc1ccccc1/C=N/N1CCCCC1	-77*
COc1ccc(/C=C2\SC(=O)N(CCNC(=O)CCS(=O)(=O)c3ccc(C)cc3)C2=O)cc1	-64*
COc1ccc(NC(=O)C2CCCN(c3ncccn3)C2)cc1 (stereo not given)	-75*
c1ccc(-c2ccc(-c3[nH]ncc3CN3CCC(N4CCSCC4)CC3)cc2)cc1	-143*
O=C(Nc1cccc2ccccc12)N1N=CCC1c1ccccc1 (stereo not given)	-89*
Cc1ccc(C(=O)CSc2nccn2-c2ccccc2)cc1	-95*
Cc1ccc(-c2nnc(-c3ccccc3)o2)cc1Br	-149*
Cc1ccc2c(c1)COc1c3ccc(C(=O)N[C@@H](C)CO)cc3nn1-2	-154*
Fc1ccccc1CSc1nnc(-c2cccnc2)o1	-69*
O=C(COC(=O)C1CC1)c1c[nH]c2ccccc12	-177*
CCCC/C=C1\CCc2c([nH]c3ccccc23)C1=O	-75*
Cc1ccc(-c2csc(NC(=O)COC(=O)c3cccc(S(=O)(=O)N4CCOCC4)c3)n2)cc1	-93*
O=C(NC(=S)Nc1ccc(N2CCCCC2)cc1)c1cccs1	-104*
CCC(=O)Nc1nnc(/C=C/c2ccccc2)s1	-138*
CCOc1cc(/C=C/C(=O)c2ccc(O)cc2)ccc1OCC(=O)N(C)C	-94*
C/C(=N\Nc1cccc([N+](=O)[O-])c1)c1ccccc1O	-166*
O=C(Cc1csc(NC(=O)Nc2ccc(Cl)cc2)n1)NC1CCCC1	-91*
CCN(CC)Cc1c(C(=O)N/N=C/c2ccc(OCc3ccccc3C)cc2)nnn1-c1nonc1N	-87*
CCN(CC)c1ccc(C(=O)Nn2cnc3ccccc3c2=O)cc1	-92*
SMILES	aSyn 5UTR act
CCOc1cc(/C=C2\CN(CC)C/C(=C\c3ccc(O)c(OCC)c3)C2=O)ccc1O	102
O=C(/C=C/c1ccc2c(c1)OCO2)c1ccc(F)cc1	-90*
CCCCCn1cnc2sc(-c3ccccc3)cc2c1=O	-299*
S=C(Nc1ccc2nsnc2c1)N1CCCC1	-133*
Cc1ccc(NC(=O)NCC2CC2(Cl)Cl)cc1 (stereo not given)	-165*
Cc1ccc(OCCSc2ncnc3nc[nH]c23)cc1	-67*
NC(=O)c1c(NC(=O)c2cccs2)sc2c1CCCCCC2	-122*
CSc1ccccc1NC(=O)COc1ccc(Cl)cc1	-62*
O=C(c1ccc(OC(F)(F)F)cc1)c1ncc[nH]1	-83*
Cc1ccc2nc(NC(=O)c3ccc(NS(=O)(=O)c4cccs4)cc3)sc2c1	-130*
Cc1ccc(OCC(=O)Nc2ccc(F)cc2)cc1	-96*
COc1ccc(C2NN=C(c3ccc(C)cc3)S2)cc1 (stereo not given)	-172*
COc1ccc2c(CC(=O)Nc3ncc(C)s3)coc2c1	-133*
CCc1nc(SCc2ccc(Cl)cc2)n[nH]1	-49*
COc1ccc2oc(=O)c(-c3nc4ccccc4o3)cc2c1	-184*
O=C(O)c1ccc(-c2nc(-c3ccc(Cl)cc3Cl)cs2)cc1	-179*
CCC(=O)Nc1cccc(-c2nc3ccc(C)cc3o2)c1	-75*
Fc1cccc(Cl)c1CN1CCN(c2nc3ccccc3s2)CC1	-198*
C/C(=N/NC(=O)c1ccco1)c1cccc(NC(=O)c2ccc(C)s2)c1	-143*
CC1(C)OC2OC(COC(=O)c3ccccc3)C3OC(C)(C)OC3C2O1 (stereo not given)	-89*
COc1ccc(C2=CC(c3ccc(F)cc3)n3nnnc3N2)cc1 (stereo not given)	-130*
S=C(NN=C1CCCCCC1)Nc1ccc(Cl)cc1	-71*
C/C(CC(=O)Nc1ccc(Cl)cc1C(F)(F)F)=N\NC(=O)c1cccs1	-106*
[N-]=[N+]=CC(=O)C(O)(c1ccccc1)C(Cl)c1ccccc1 (stereo not given)	47
Cc1csc(NC(=O)c2cc(C)oc2C)n1	-128*
SMILES	aSyn 5UTR act
Cc1cccc(CSc2nnc(-c3ccccn3)n2N)c1	-69*
N#Cc1ccccc1OCC(=O)NC(=O)NCc1ccco1	-83*
CCN(CC)C(=O)c1ccc2c(c1[N+](=O)[O-])C(=O)c1ccccc1C2=O	-93*
O=C(CNC(=O)c1ccccc1F)c1ccccc1	-93*
Cc1ccc(C(=O)NC(=S)NCC2CCCO2)cc1Br (stereo not given)	-155*
COc1ccc(N2C(N)=NC(N)=NC2(C)C)cc1	81
CCOc1ccc(NC(=O)C(=S)NC2CCCCC2)cc1	-192*
CC(=O)N1CCC(=NNc2nc3ccccc3s2)CC1	-215*
Cc1ccc(-c2cc(C(=O)Nc3cc(C)ccc3C)[nH]n2)c(O)c1	-86*
CC1CCCCN1C(=O)c1cc(-c2ccc3c(c2)OCO3)on1 (stereo not given)	-87*
Cc1ccsc1C(=O)Nc1ccc(OCc2ccccc2)cc1	-191*
N#C/C(=N\Nc1cccc2ccccc12)c1nnc2n1CCCCC2	-71*
CCC(C)(C)c1nnc(NC(=O)c2ccc([N+](=O)[O-])cc2)s1	-149*

High-throughput results deposited in PubChem BioAssay by Broad Institute.
